Source: the supplement of paper PMC10849652
Of roughly 7,900 targets only a part is listed; those with a hit were picked by preference. About 0.6% of all pairs of compound and target were hits. Values without a mark were called inactive.

Key:
Experiment in all cases: log2 fold change, soluble protein after heating vs DMSO (PISA); higher = thermal stabilisation; K562 cells, 10 uM, 30 min; active = over 0.2 and 3.5 SD of the protein, either way, in both replicates (recomputed)
[1] = compound: C1COCCN1CCN2C3=CC=CC=C3N=C2NC(=O)C4=CC(=CC=C4)[N+](=O)[O-] [IRAK-1-4 Inhibitor I]
Summary of the method: (§1)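 Values are thermal stability changes relative to control samples and are taken from duplicates. They are stated as log2 fold changes. Before quantification by TMTpro 16plex LC-MS/MS with equalised channel sums, K562 cells at 2×10^6 cells/mL were treated with 10 μM compound for 30 min, heated in aliquots for 3 min across 48°C-58°C, pooled, extracted in PBS with 0.5% NP-40 at 4°C, and centrifuged at 21,000xg for 90 min to give the soluble supernatant.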

[2] = compound: C=CC(=O)N1CCC[C@@H](n2nc(-c3ccc(Oc4ccccc4)cc3)c3c(N)ncnc32)C1 [ibrutinib]
Summary of the method: as §1

[3] = compound: CC(=O)c1cnc2ccc(-c3cc(Cl)c(O)c(Cl)c3)nc2c1N[C@H]1CC[C@H](CN(C)C)CC1
Summary of the method: as §1

[4] = compound: CC(C)(C)Cn1c(N)nc2ccc(-c3[nH]c(C(C)(C)C)nc3-c3ccc(F)cc3)nc21 [ralimetinib]
Summary of the method: as §1

[5] = compound: CC(C)(O)CC(=O)NCCn1ccc2ncnc(Nc3ccc(Oc4cccc(C(F)(F)F)c4)c(Cl)c3)c21
Summary of the method: as §1

[6] = compound: CC(C)C1=C2N=C(C=C(N2N=C1)NCC3=CC=CC=C3)NCCCCCCN
Summary of the method: as §1

[7] = compound: CC(C)C[C@@H](C=O)NC(=O)[C@H](CC(C)C)NC(=O)[C@H](CC(C)C)NC(=O)OCc1ccccc1
Summary of the method: as §1

[8] = compound: CC(C)N(C[C@H]1O[C@@H](n2cnc3c(N)ncnc32)[C@H](O)[C@@H]1O)[C@H]1C[C@@H](CCc2nc3cc(C(C)(C)C)ccc3[nH]2)C1 [pinometostat]
Summary of the method: as §1

[9] = compound: CC1=C(C(CC(=O)N1)C2=CC=C(C=C2)C(F)(F)F)C(=O)NC3=C(C=C4C(=C3)C=NN4)F
Summary of the method: as §1

[10] = compound: CC1=C(C2=C(C=C1)C(=O)C3=CC=CC=C3N2CCCN)C
Summary of the method: as §1

[11] = compound: CC1=C(C=C(C=C1)NC(=O)C2=CC(=CC=C2)C(C)(C)C#N)NC3=CC4=C(C=C3)N=CN(C4=O)C
Summary of the method: as §1

[12] = compound: CC1=C(C=C(C=C1)NC(=O)C2=CC(=CC=C2)N(C)C)NC(=O)C3=CC=C(C=C3)O
Summary of the method: as §1

[13] = compound: CC1=CC=C(C=C1)SC2=C3C=C(SC3=CN=C2)C(=O)N
Summary of the method: as §1

[14] = compound: CC1=NC(=CC=C1)C2=C(N=C(N2)C(C)(C)C)C3=CC4=NC=CN=C4C=C3
Summary of the method: as §1

[15] = compound: CCCCN(Cc1ccc(C(=O)NO)cc1)C(=O)Nc1ccccc1 [Nexturastat A]
Summary of the method: as §1

[16] = compound: CCCS(=O)(=O)Nc1ccc(F)c(C(=O)c2c[nH]c3ncc(-c4ccc(Cl)cc4)cc23)c1F [vemurafenib]
Summary of the method: as §1

[17] = compound: CCCS(=O)(=O)Nc1ccc(F)c(C(=O)c2c[nH]c3ncc(Cl)cc23)c1F
Summary of the method: as §1

[18] = compound: CCCc1cc(C)[nH]c(=O)c1CNC(=O)c1cc(-c2ccnc(N3CCN(C)CC3)c2)cc2c1cnn2C(C)C
Summary of the method: as §1

[19] = compound: CCN(CC)Cc1ccc2cc(COC(=O)Nc3ccc(C(=O)NO)cc3)ccc2c1 [givinostat]
Summary of the method: as §1

[20] = compound: CCN(CCCOc1ccc2c(Nc3cc(CC(=O)Nc4cccc(F)c4)[nH]n3)ncnc2c1)CCOP(=O)(O)O [barasertib]
Summary of the method: as §1

UniProt A0JNW5, sequence (A0JNW5 whole entry, looked up): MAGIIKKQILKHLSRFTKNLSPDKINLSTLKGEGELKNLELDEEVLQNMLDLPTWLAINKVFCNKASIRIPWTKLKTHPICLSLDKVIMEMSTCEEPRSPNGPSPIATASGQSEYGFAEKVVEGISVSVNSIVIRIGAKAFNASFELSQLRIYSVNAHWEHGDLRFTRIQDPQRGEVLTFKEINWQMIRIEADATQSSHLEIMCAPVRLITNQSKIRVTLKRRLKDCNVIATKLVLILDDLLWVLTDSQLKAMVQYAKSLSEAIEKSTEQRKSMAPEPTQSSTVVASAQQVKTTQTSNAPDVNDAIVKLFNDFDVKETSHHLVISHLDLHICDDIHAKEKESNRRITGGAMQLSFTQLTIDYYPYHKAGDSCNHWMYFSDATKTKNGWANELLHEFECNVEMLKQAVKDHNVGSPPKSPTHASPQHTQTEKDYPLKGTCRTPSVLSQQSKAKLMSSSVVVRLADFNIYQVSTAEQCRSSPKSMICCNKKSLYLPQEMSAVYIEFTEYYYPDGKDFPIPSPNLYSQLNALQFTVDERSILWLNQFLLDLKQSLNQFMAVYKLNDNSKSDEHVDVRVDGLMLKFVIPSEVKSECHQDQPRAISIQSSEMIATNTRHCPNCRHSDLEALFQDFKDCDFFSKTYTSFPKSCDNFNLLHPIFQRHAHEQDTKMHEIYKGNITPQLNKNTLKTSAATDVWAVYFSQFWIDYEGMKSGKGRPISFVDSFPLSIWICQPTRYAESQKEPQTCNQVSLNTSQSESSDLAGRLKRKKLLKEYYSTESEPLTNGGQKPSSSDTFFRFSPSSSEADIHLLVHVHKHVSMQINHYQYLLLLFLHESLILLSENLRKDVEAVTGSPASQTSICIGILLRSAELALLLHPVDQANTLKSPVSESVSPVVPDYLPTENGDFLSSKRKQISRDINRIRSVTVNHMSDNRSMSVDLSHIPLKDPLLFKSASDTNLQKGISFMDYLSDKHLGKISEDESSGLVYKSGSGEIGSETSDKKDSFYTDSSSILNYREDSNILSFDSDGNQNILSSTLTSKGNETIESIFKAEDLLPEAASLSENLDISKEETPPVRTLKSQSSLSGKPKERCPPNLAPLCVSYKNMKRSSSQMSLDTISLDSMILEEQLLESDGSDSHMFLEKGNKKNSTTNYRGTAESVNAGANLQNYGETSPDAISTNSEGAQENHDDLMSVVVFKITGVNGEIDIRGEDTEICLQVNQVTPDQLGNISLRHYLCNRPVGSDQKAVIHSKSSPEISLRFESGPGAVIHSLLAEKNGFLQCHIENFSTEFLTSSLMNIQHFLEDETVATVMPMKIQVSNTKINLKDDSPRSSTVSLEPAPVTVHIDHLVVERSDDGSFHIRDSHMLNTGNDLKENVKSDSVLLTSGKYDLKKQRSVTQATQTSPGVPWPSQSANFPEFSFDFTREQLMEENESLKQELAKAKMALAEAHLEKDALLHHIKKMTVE
UniProt Q99816, sequence (Q99816 whole entry, looked up): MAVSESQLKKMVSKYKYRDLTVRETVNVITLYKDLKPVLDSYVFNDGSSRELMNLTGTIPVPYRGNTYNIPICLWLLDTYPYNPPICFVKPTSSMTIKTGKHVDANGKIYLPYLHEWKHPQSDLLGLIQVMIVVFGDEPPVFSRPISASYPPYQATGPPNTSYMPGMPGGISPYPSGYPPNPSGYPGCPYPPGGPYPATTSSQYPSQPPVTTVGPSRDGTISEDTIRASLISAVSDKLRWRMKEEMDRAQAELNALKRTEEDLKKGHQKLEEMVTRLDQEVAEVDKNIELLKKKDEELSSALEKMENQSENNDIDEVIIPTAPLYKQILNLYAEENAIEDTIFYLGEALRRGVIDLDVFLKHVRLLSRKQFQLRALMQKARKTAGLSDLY
UniProt Q13263, sequence (Q13263 whole entry, looked up): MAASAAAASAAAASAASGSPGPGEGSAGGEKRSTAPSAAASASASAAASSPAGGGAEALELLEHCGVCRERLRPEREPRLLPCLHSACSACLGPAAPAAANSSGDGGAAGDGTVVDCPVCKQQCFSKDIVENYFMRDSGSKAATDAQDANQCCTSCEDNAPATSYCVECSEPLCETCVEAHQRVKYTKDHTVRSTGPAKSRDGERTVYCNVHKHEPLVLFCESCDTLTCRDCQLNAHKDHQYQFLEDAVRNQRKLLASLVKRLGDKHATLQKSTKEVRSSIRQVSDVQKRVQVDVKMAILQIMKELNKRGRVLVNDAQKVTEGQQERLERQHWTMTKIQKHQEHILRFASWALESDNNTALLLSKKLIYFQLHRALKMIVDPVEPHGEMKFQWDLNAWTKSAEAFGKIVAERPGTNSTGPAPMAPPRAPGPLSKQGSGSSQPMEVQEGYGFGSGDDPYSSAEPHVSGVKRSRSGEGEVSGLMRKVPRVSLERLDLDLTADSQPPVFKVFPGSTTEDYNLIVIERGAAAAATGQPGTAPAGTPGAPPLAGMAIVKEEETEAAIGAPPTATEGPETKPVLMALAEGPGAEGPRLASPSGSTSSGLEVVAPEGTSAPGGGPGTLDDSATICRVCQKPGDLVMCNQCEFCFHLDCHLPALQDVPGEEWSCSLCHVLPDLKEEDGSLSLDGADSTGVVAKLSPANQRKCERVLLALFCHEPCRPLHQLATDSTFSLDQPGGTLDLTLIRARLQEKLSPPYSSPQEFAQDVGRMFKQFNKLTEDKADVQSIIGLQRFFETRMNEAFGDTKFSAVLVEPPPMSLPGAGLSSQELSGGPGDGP
UniProt Q9Y385, sequence (Q9Y385 whole entry, looked up): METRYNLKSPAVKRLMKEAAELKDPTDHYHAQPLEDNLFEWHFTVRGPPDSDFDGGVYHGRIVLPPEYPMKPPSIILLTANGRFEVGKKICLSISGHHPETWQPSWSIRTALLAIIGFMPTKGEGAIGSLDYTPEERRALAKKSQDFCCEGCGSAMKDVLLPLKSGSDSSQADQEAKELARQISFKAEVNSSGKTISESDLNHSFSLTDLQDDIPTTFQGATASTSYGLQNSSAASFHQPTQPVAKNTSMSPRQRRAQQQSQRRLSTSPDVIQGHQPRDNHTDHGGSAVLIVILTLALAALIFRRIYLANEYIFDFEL
UniProt Q86WV6, sequence (Q86WV6 whole entry, looked up): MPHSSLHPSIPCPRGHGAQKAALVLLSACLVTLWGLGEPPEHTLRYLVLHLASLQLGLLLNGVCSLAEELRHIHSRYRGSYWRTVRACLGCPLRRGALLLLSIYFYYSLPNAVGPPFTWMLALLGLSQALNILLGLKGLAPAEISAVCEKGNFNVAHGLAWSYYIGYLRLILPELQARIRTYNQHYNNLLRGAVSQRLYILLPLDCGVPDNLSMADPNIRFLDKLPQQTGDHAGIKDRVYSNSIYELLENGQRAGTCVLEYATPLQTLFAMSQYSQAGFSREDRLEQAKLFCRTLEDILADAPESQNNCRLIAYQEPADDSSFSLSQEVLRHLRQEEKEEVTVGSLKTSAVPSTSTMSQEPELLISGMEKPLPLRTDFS
UniProt Q9H6R7, sequence (Q9H6R7 whole entry, looked up): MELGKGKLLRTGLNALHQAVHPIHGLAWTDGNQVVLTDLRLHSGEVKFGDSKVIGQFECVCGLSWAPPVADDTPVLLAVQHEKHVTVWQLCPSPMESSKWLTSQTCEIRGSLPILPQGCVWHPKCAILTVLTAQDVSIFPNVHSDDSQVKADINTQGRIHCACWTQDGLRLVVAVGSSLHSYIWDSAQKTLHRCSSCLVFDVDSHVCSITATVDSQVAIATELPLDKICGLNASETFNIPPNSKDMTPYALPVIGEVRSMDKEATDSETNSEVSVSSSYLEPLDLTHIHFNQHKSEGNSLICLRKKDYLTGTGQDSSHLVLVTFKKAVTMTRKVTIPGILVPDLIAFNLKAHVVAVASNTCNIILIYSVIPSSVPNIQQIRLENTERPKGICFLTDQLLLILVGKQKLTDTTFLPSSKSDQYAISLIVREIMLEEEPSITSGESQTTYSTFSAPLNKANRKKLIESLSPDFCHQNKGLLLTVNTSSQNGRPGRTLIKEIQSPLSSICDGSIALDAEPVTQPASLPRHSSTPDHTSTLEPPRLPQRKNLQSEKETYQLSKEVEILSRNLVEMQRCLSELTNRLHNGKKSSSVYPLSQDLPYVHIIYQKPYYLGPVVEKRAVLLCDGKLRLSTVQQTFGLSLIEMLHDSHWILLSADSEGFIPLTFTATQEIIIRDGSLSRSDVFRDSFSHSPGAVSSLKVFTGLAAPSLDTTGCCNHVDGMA
UniProt Q9Y6I4, sequence (Q9Y6I4 whole entry, looked up): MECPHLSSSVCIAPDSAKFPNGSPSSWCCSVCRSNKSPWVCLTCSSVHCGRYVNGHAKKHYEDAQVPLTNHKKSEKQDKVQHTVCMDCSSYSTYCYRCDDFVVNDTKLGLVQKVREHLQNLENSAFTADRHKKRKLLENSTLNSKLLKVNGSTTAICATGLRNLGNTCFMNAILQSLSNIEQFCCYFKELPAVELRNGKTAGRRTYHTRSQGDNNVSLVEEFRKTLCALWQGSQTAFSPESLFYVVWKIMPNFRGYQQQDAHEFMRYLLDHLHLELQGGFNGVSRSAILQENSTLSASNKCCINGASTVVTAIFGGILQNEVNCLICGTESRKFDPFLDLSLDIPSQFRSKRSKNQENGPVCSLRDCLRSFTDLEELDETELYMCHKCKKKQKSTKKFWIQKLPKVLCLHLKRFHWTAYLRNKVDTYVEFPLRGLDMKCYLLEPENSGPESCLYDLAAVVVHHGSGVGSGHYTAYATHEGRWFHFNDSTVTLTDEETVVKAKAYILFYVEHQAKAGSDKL

Row | Target | log2 fold change [1] | log2 fold change [2] | log2 fold change [3] | log2 fold change [4] | log2 fold change [5] | log2 fold change [6] | log2 fold change [7] | log2 fold change [8] | log2 fold change [9] | log2 fold change [10] | log2 fold change [11] | log2 fold change [12] | log2 fold change [13] | log2 fold change [14] | log2 fold change [15] | log2 fold change [16] | log2 fold change [17] | log2 fold change [18] | log2 fold change [19] | log2 fold change [20]
1 | WDCP (UniProt Q9H6R7) | -0.01 | -0.038 | 0.078 | -0.006 | -0.053 | 0.032 | 0.014 | 0.076 | 0.055 | 0.023 | 0.003 | 0.013 | -0.103 | -0.023 | 0.061 | -0.087 | 0.025 | -0.004 | 0.116 | -0.06
2 | WAPL isoform 3 (UniProt Q7Z5K2) | -0.086 | -0.002 | -0.05 | -0.072 | -0.057 | -0.339 | 0.125 | 0.054 | -0.003 | -0.056 | -0.038 | -0.109 | 0.056 | -0.006 | -0.134 | 0.097 | 0.083 | -0.054 | 0.149 | 0.201
3 | TSG101 (UniProt Q99816) | 0.05 | 0.004 | -0.017 | -0.005 | -0.025 | -0.146 | 0.031 | -0.003 | 0.001 | -0.012 | 0 | -0.011 | -0.001 | 0.025 | -0.017 | 0.021 | 0.024 | -0.057 | 0.035 | 0.046
4 | TRIM28 (UniProt Q13263) | -0.008 | -0.033 | 0.052 | -0.003 | -0.035 | -0.087 | 0.018 | -0.056 | -0.002 | -0.152 | 0.013 | -0.049 | 0.013 | 0.041 | -0.059 | 0.078 | 0.075 | 0.012 | 0.039 | 0.04
5 | UHRF1BP1L (UniProt A0JNW5) | 0.018 | -0.051 | -0.076 | -0.009 | 0.193 | 0.242 (active) | -0.004 | 0.03 | -0.027 | -0.019 | -0.079 | -0.031 | -0.038 | -0.032 | -0.054 | -0.039 | -0.033 | 0.027 | -0.033 | 0
6 | USP3 (UniProt Q9Y6I4) | 0.035 | -0.083 | -0.126 | -0.013 | -0.107 | -0.146 | -0.145 | -0.075 | 0.006 | -0.006 | 0.026 | -0.016 | 0.085 | 0.069 | 0.01 | 0.112 | 0.192 | -0.069 | -0.022 | 0.067
7 | TMEM173 (UniProt Q86WV6) | 0.018 | -0.105 | 0.009 | 0.067 | -0.047 | -0.006 | 0.005 | 0.012 | 0.009 | 0.088 | -0.037 | -0.01 | -0.043 | -0.008 | -0.212 | 0.056 | -0.043 | -0.008 | -0.076 | 0.055
8 | UBE2J1 (UniProt Q9Y385) | -0.447 | 0.013 | -0.077 | -0.02 | -0.106 | -0.284 | 0.188 | 0.096 | 0.101 | -0.047 | -0.133 | -0.016 | 0.107 | 0.04 | -0.077 | -0.087 | -0.071 | -0.262 | 0.098 | -0.047
